Laboratory results taken from PubChem BioAssay AID1159580 (chemical genetic matrix, 2015).
Hit rate of the full screen: of about 5,500 compounds, about 2,000 (36%) were called active. Not shown: some 18% with an inconclusive outcome. Cut-off read from the data, not from the text of the source: active = normalized growth mostly below about 0.91 (no sharp cut-off); inconclusive = no clear call, values can overlap the other calls; inactive = mostly above about 0.92. The list shows a part of the results.

Assay: chemical genetic growth profiling, strain panel (AID 1159580);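 note: tested at 20 µM; growth read once vehicle control cultures reached saturation at 30 °C; 1 = growth at the plate median or of vehicle wells; lower values mean less growth of the strain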
Conditions: growth OD

Measured: normalized growth

Cc1ccnc(NS(=O)(=O)c2ccc(N)cc2)n1
inactive: S. cerevisiae deletion strains, locus YJR075W, strain HOC1, hits give low values 1.02 | S. cerevisiae deletion strains, locus YKL009W, strain mrt4, hits give low values 1.01 | S. cerevisiae deletion strains, locus YKL068W, hits give low values 1 | S. cerevisiae deletion strains, locus YKL085W, strain MDH1 (second series), hits give low values 1.01 | S. cerevisiae deletion strains, locus YKL085W, strain MDH1, hits give low values 1.01 | S. cerevisiae deletion strains, locus YKL160W, strain elf1, hits give low values 1.01 | S. cerevisiae deletion strains, locus YKL190W, strain CNB1, hits give low values 0.985 | S. cerevisiae deletion strains, locus YKR001C, strain vps1, hits give low values 1.02 | S. cerevisiae deletion strains, locus YKR026C, strain gcn3, hits give low values 1.01 | S. cerevisiae deletion strains, locus YKR091W, strain srl3, hits give low values 0.998 | S. cerevisiae deletion strains, locus YLL001W, strain dnm1, hits give low values 1.01 | S. cerevisiae deletion strains, locus YLL026W, hits give low values 1 | S. cerevisiae deletion strains, locus YLL041C, strain sdh2, hits give low values 1 | S. cerevisiae deletion strains, locus YLR027C, strain aat2, hits give low values 1 | S. cerevisiae deletion strains, locus YLR039C, strain RIC1, hits give low values 1.04 | S. cerevisiae deletion strains, locus YLR058C, strain SHM2, hits give low values 1.02 | S. cerevisiae deletion strains, locus YLR102C, strain apc9, hits give low values 1.01 | S. cerevisiae deletion strains, locus YLR113W, strain HOG1, hits give low values 0.984 | S. cerevisiae deletion strains, locus YLR221C, strain rsa3, hits give low values 0.98 | S. cerevisiae deletion strains, locus YLR258W, strain gsy2, hits give low values 0.975 | S. cerevisiae deletion strains, locus YLR262C, strain YPT6 (second series), hits give low values 1.04 | S. cerevisiae deletion strains, locus YLR262C, strain YPT6, hits give low values 1.05 | S. cerevisiae deletion strains, locus YLR268W, strain sec22, hits give low values 1.03 | S. cerevisiae deletion strains, locus YLR320W, strain mms22, hits give low values 0.961 | S. cerevisiae deletion strains, locus YLR330W, strain CHS5, hits give low values 1.01 | S. cerevisiae deletion strains, locus YLR342W, strain FKS1 (second series), hits give low values 1 | S. cerevisiae deletion strains, locus YLR342W, strain FKS1, hits give low values 1.01 | S. cerevisiae deletion strains, locus YLR357W, strain rsc2, hits give low values 1.04 | S. cerevisiae deletion strains, locus YLR370C, strain arc18, hits give low values 1 | S. cerevisiae deletion strains, locus YLR371W, strain rom2, hits give low values 1.01 | S. cerevisiae deletion strains, locus YLR384C, strain iki3, hits give low values 1.01 | S. cerevisiae deletion strains, locus YLR418C, strain cdc73, hits give low values 1.07 | S. cerevisiae deletion strains, locus YML016C, strain PPZ1, hits give low values 1.01 | S. cerevisiae deletion strains, locus YML032C, strain rad52, hits give low values 1.01 | S. cerevisiae deletion strains, locus YML120C, strain ndi1, hits give low values 1.02 | S. cerevisiae deletion strains, locus YML124C, strain tub3, hits give low values 1.01 | S. cerevisiae deletion strains, locus YMR058W, strain fet3, hits give low values 1 | S. cerevisiae deletion strains, locus YMR078C, strain ctf18, hits give low values 1.01 | S. cerevisiae deletion strains, locus YMR125W, strain sto1, hits give low values 0.995 | S. cerevisiae deletion strains, locus YMR129W, hits give low values 0.998 | S. cerevisiae deletion strains, locus YMR205C, strain PFK2, hits give low values 1.01 | S. cerevisiae deletion strains, locus YMR223W, strain ubp8, hits give low values 1 | S. cerevisiae deletion strains, locus YMR231W, strain pep5, hits give low values 1 | S. cerevisiae deletion strains, locus YMR263W, strain SAP30, hits give low values 0.996 | S. cerevisiae deletion strains, locus YMR307W, strain GAS1, hits give low values 1.01 | S. cerevisiae deletion strains, locus YNL067W, strain RPL9B, hits give low values 1.02 | S. cerevisiae deletion strains, locus YNL071W, strain lat1, hits give low values 0.987 | S. cerevisiae deletion strains, locus YNL128W, strain TEP1, hits give low values 1.02 | S. cerevisiae deletion strains, locus YNL153C, strain GIM3, hits give low values 1.01 | S. cerevisiae deletion strains, locus YNL183C, strain NPR1, hits give low values 0.972 | S. cerevisiae deletion strains, locus YNL209W, strain ssb2, hits give low values 0.982 | S. cerevisiae deletion strains, locus YNL233W, strain BNI4, hits give low values 1.01 | S. cerevisiae deletion strains, locus YNL248C, strain rpa49, hits give low values 1.01 | S. cerevisiae deletion strains, locus YNL250W, strain rad50, hits give low values 1.03 | S. cerevisiae deletion strains, locus YNL271C, strain bni1, hits give low values 1.02 | S. cerevisiae deletion strains, locus YNL298W, strain CLA4, hits give low values 1.02 | S. cerevisiae deletion strains, locus YNL307C, strain MCK1, hits give low values 1.02 | S. cerevisiae deletion strains, locus YNL322C, strain KRE1 (second series), hits give low values 0.998 | S. cerevisiae deletion strains, locus YNL322C, strain KRE1, hits give low values 1 | S. cerevisiae deletion strains, locus YNR049C, strain mso1, hits give low values 1.01 | S. cerevisiae deletion strains, locus YNR052C, strain pop2, hits give low values 1.03 | S. cerevisiae deletion strains, locus YOL006C, strain TOP1, hits give low values 1.03 | S. cerevisiae deletion strains, locus YOL012C, strain htz1 1.03 | S. cerevisiae deletion strains, locus YOL147C, strain pex11, hits give low values 1.02 | S. cerevisiae deletion strains, locus YOR001W, strain rrp6, hits give low values 1.01 | S. cerevisiae deletion strains, locus YOR061W, strain CKA2, hits give low values 1.01 | S. cerevisiae deletion strains, locus YOR069W, strain VPS5, hits give low values 1.01 | S. cerevisiae deletion strains, locus YOR070C, strain gyp1, hits give low values 0.989 | S. cerevisiae deletion strains, locus YOR080W, strain dia2, hits give low values 1.01 | S. cerevisiae deletion strains, locus YOR083W, strain WHI5, hits give low values 0.979 | S. cerevisiae deletion strains, locus YOR106W, strain vam3, hits give low values 0.975 | S. cerevisiae deletion strains, locus YOR136W, strain idh2, hits give low values 1.01 | S. cerevisiae deletion strains, locus YOR144C, strain elg1, hits give low values 1.02 | S. cerevisiae deletion strains, locus YOR184W, strain ser1, hits give low values 1.03 | S. cerevisiae deletion strains, locus YOR231W, strain MKK1, hits give low values 0.98 | S. cerevisiae deletion strains, locus YOR265W, strain rbl2, hits give low values 1.01 | S. cerevisiae deletion strains, locus YOR270C, strain vph1, hits give low values 1.04 | S. cerevisiae deletion strains, locus YOR290C, strain snf2, hits give low values 0.964 | S. cerevisiae deletion strains, locus YOR316C, strain cot1, hits give low values 1.01 | S. cerevisiae deletion strains, locus YPL051W, strain arl3, hits give low values 1.01 | S. cerevisiae deletion strains, locus YPL055C, strain LGE1, hits give low values 0.988 | S. cerevisiae deletion strains, locus YPL078C, strain atp4, hits give low values 1.03 | S. cerevisiae deletion strains, locus YPL106C, strain sse1, hits give low values 0.968 | S. cerevisiae deletion strains, locus YPL240C, strain hsp82, hits give low values 0.989 | S. cerevisiae deletion strains, locus YPL241C, strain CIN2, hits give low values 1.01 | S. cerevisiae deletion strains, locus YPL256C, strain CLN2, hits give low values 0.965 | S. cerevisiae deletion strains, locus YPR119W, strain clb2, hits give low values 1.01 | S. cerevisiae deletion strains, locus YPR141C, strain kar3, hits give low values 1.03 | S. cerevisiae deletion strains, locus YPR163C, strain tif3, hits give low values 1.03 | S. cerevisiae deletion strains, locus YPR167C, strain met16, hits give low values 1 | S. cerevisiae deletion strains, strain wtn01, hits give low values 1.02 | S. cerevisiae strains, strain wild type, hits give low values 0.999
